The results in this text go back to PubChem BioAssay (EPA / NIEHS).

The nature of test [1]: BSK_3C_Vis: BioMAP Diversity Plus: 3C Assay for Morphology Visualization (AID 2283025; active = hit-call score of the fitted dose curve at least 0.9, where 1 is the maximum; inactive = score below 0.9;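 also: light microscopy image of cell morphology used as background control; fitted both ways so gain or loss versus DMSO counts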). Particulars: primary human endothelial cells (HUVEC). The essentials:
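Light-microscopy morphology readout, 24 h exposure, human primary umbilical vein endothelium; analysed relative to DMSO with bidirectional fitting.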

Read-out in test [2]: Transforming growth factor beta 1 (TGFb1), TGFB1 (gene 7040)
The test is described as follows: BSK_BE3C_TGFb1: BioMAP Diversity Plus: BE3C Assay for Transforming growth factor beta 1 (TGFb1) Biomarker Activity (AID 2283036; active = hit-call score of the fitted dose curve at least 0.9, where 1 is the maximum; inactive = score below 0.9;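 also: TGF-b1 protein level measured by ELISA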). Particulars: primary human bronchial epithelial cells; actives raise or lower the signal. The essentials:
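TGF-b1 measured via ELISA, 24 h after chemical dosing of human bronchial epithelial cells (BE3C). Overt cytotoxicity assessed in parallel by SRB (0.1%, TCA-fixed, 560 nm); analysis bidirectional relative to DMSO.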

Read-out in test [3]: Transforming growth factor beta 1 (TGFb1), TGFB1 (gene 7040)
The test is described as follows: BSK_KF3CT_TGFb1: BioMAP Diversity Plus: KF3CT Assay for Transforming growth factor beta 1 (TGFb1) Biomarker Activity (AID 2283072; active = hit-call score of the fitted dose curve at least 0.9, where 1 is the maximum; inactive = score below 0.9). Particulars: primary human keratinocytes with fibroblasts; actives raise or lower the signal. The essentials:
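TGF-b1 ELISA on a 24 h dosed co-culture of human keratinocytes and foreskin fibroblasts; cytotoxicity tracked in parallel cultures by SRB staining.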

Test [4] deals with human CYP2D6, CYP2D6 (gene 1565) (UniProt P10635). The test is described as follows: NVS_ADME_hCYP2D6: NovaScreen (NVS) CYP450-related Enzyme Activity (ADME) Assay for human CYP2D6 (AID 2283107). The essentials: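 Cell-free assay using recombinant enzyme expressed in insect cells, with fluorescence-intensity readout of enzyme activity 1 hour after chemical dosing. Loss of signal versus acetonitrile negative control indicates inhibition. Primary screen ran in duplicate at 10 uM; actives were retested in concentration series.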
Sequence of human CYP2D6, CYP2D6 (gene 1565) (P10635 whole entry, looked up): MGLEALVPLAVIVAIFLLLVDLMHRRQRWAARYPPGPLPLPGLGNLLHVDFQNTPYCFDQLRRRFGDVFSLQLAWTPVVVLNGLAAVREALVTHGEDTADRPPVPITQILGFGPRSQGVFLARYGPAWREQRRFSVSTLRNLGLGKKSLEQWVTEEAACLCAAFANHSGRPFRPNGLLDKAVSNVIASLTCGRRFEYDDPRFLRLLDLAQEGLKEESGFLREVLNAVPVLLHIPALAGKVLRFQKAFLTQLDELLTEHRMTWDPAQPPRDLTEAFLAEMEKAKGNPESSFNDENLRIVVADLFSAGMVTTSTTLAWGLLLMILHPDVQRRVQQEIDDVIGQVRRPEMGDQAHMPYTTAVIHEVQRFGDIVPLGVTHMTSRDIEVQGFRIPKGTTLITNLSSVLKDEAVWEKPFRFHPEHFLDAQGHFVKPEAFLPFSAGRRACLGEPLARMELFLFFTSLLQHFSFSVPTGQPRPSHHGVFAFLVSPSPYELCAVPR

The target of test [5] is human Esterase Plasma (ES), BCHE (gene 590) (UniProt P06276). The test is described as follows: NVS_ENZ_hES: NovaScreen (NVS) Enzymatic Assay for human Esterase Plasma (ES) (AID 2283157). The essentials: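 Primary single-concentration screen at 25 uM in duplicate, then concentration-response to a 50 uM top dose. Human plasma esterase activity detected colorimetrically after 0.25 h incubation, with DMSO as baseline.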
Sequence of human Esterase Plasma (ES), BCHE (gene 590) (P06276 whole entry, looked up): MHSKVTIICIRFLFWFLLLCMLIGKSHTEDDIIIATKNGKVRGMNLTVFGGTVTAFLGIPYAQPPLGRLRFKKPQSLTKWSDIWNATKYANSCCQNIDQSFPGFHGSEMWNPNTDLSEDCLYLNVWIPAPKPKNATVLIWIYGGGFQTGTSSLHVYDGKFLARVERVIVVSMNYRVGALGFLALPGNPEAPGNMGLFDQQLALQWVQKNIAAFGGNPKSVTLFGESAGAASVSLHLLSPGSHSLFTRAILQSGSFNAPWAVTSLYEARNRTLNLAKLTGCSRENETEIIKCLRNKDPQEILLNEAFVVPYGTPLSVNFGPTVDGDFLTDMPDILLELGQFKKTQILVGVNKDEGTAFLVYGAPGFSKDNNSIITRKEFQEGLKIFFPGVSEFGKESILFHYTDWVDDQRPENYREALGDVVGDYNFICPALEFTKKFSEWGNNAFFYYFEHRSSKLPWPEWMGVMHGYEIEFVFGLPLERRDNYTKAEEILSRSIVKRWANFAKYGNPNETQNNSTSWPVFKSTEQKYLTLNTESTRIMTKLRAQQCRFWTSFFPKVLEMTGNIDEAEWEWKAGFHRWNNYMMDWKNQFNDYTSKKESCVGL

The target in test [6] is Muscarinic acetylcholine receptor M2 (Homo sapiens) (UniProt P08172). The test is described as follows: NVS_GPCR_hM2: NovaScreen (NVS) G Protein-Coupled Receptor Assay for human Muscarinic, M2 Receptor (AID 2283273). The essentials: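 CHO-expressed human M2 receptor preparation, competitive displacement of a radioligand read by filter-based scintillation counting after 1 h. Single 25 uM duplicate screen, then concentration-response follow-up of actives; DMSO baseline.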
Sequence of Muscarinic acetylcholine receptor M2 (Homo sapiens) (P08172 whole entry, looked up): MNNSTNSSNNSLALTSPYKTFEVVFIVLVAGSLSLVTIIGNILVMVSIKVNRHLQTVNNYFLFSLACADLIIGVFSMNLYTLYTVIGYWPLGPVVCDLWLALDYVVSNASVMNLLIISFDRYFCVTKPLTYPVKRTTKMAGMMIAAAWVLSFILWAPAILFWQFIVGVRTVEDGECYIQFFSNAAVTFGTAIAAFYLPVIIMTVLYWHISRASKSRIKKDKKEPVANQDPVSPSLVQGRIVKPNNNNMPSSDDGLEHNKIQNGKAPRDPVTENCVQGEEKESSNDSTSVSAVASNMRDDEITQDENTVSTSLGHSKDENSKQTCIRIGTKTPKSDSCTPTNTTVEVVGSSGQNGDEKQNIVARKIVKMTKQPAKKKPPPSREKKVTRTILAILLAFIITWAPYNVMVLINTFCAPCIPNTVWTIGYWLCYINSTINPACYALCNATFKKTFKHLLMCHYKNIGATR

Test [7] concerns the target human Neurokinin, NK2 Receptor, TACR2 (gene 6865) (UniProt P21452). The test is described as follows: NVS_GPCR_hNK2: NovaScreen (NVS) G Protein-Coupled Receptor Assay for human Neurokinin, NK2 Receptor (AID 2283278).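 Also: actives reduce bound radioligand signal relative to DMSO baseline.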 The essentials:
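Radioligand binding on membranes from CHO cells expressing receptor, filter-based scintillation read 4 h after dosing. Initial duplicate screen at 25 uM, actives in concentration series; loss of signal versus DMSO.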

The target in test [8] is human Opioid Receptor Mu (Opiate Mu), OPRM1 (gene 4988) (UniProt P35372). The test is described as follows: NVS_GPCR_hOpiate_mu: NovaScreen (NVS) G Protein-Coupled Receptor Assay for human Opioid Receptor Mu (Opiate Mu) (AID 2283290).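 Also: hits lower bound tracer signal versus DMSO meaning displacement of the ligand.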 The essentials:
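Radioligand displacement binding on membranes from CHO cells expressing the receptor, 2.5 h after dosing, filter-based scintillation counting; loss of signal vs DMSO baseline. Screened in duplicate at 25 uM, actives then run in concentration series.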

The target in test [9] is rat Adrenergic Receptor, Alpha 2 (Adra2), Non-selective Binding, Adra2a (gene 25083) (UniProt P22909). The test is described as follows: NVS_GPCR_rAdra2_NonSelective: NovaScreen (NVS) G Protein-Coupled Receptor Assay for rat Adrenergic Receptor, Alpha 2 (Adra2), Non-selective Binding (AID 2283299). The essentials:
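Filter-based scintillation counting of radioligand binding to rat cortical membrane receptors, measured 1.25 hours post-dosing; loss of signal versus DMSO indicates displacement. Initial single-concentration duplicate at 25 uM, then concentration series.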

Test [10] concerns the target Sodium channel protein type 1 subunit alpha (Rattus norvegicus) (UniProt P04774). The test is described as follows: NVS_IC_rNaCh_site2: NovaScreen (NVS) Ion Channel Assay for rat Sodium Channel, Site 2 (NaCh) (AID 2283322).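 Also: hit means loss of radioligand binding signal relative to DMSO so AC50 marks displacement.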 The essentials:
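Initial duplicate single-point testing at 25 uM, followed by concentration-response runs for actives. Binding of radioligand to rat forebrain membranes quantified after 1 h via filter-based radiodetection.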

Test [11] can be described thus: NVS_IC_rCaBTZCHL: NovaScreen (NVS) Ion Channel Assay for Calcium Channel, Type L, Benzothiazepine Site (CaBTZCHL) (AID 2283337). The essentials:
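Benzothiazepine-site binding was assessed in a tissue-derived, cell-free rat cortical membrane system. After 1.5 h exposure, radioactivity retained on filters was quantified by scintillation; positive and negative controls accompanied every plate.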

Test [12] deals with chimpanzee Androgen Receptor (AR), AR (gene 747460) (UniProt O97775). The test is described as follows: NVS_NR_cAR: NovaScreen (NVS) Nuclear Receptor Binding Assay for chimpanzee Androgen Receptor (AR) (AID 2283346).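 Also: radioligand displacement from AR measured by scintillation counting in a cell-free assay; a loss of bound radioligand signal versus DMSO counts as binding.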 The essentials:
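Cell-free competition binding with insect-cell (Sf9/Sf21) extracted chimpanzee AR; scintillation signal from lysate at 72 h. Screened in duplicate at 25 uM, then concentration-response for actives; fitting relative to DMSO.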

Test [13] concerns the target guinea pig Sigma Receptor, Non-selective Binding, SIGMAR1 (gene 100135589) (UniProt Q60492). The test is described as follows: NVS_OR_gSIGMA_NonSelective: NovaScreen (NVS) Nuclear Receptor Binding Assay for guinea pig Sigma Receptor, Non-selective Binding (AID 2283367). The essentials:
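Guinea pig brain membrane sigma sites were labelled with a radioligand, and bound radioactivity was counted after filtration 1 h post-dose. Compounds were screened at 25 uM in duplicate, then retested as concentration series when active.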

Test [14] has as its target rat Serotonin Transporter (SERT), Slc6a4 (gene 25553) (UniProt P31652). The test is described as follows: NVS_TR_rSERT: NovaScreen (NVS) Transporter Assay for rat Serotonin Transporter (SERT) (AID 2283375). The essentials: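 Rat forebrain membranes were incubated with test chemical for 1 hour; radioligand binding to SERT was measured by filter-based scintillation counting. Primary screen ran in duplicate at 25 uM, with actives followed up in concentration series; DMSO served as negative control.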

Test [15] deals with D(1A) dopamine receptor (Homo sapiens) (UniProt P21728). The test is described as follows: NVS_GPCR_hDRD1: NovaScreen (NVS) G Protein-Coupled Receptor Assay for human Dopamine Receptor D1 (DRD1) (AID 2283269). The essentials: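 Radioligand displacement binding on membranes/protein extracted from HEK293 expressing human D1, cell-free; read 1 h after dosing by filter-based scintillation counting. Primary screen in duplicate at 25 uM, actives followed up in concentration series; signal loss versus DMSO baseline.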
Sequence of D(1A) dopamine receptor (Homo sapiens) (P21728 whole entry, looked up): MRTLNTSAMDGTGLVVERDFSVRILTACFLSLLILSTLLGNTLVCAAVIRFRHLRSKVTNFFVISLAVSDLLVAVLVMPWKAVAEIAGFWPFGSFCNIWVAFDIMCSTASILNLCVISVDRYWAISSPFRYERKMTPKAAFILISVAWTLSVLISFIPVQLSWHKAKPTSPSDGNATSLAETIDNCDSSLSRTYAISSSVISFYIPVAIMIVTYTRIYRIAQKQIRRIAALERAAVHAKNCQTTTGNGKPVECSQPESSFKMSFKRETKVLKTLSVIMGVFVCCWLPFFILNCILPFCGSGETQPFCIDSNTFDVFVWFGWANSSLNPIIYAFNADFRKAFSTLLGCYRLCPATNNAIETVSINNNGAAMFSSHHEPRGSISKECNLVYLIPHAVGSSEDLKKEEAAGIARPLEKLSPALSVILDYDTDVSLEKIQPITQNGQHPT

Test [16] deals with human Peripheral-type Benzodiazepine Receptor (PBR), TSPO (gene 706) (UniProt P30536). The test is described as follows: NVS_MP_hPBR: NovaScreen (NVS) Membrane Protein Assay for human Peripheral-type Benzodiazepine Receptor (PBR) (AID 2283331).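 Also: hits reduce radioligand binding relative to DMSO baseline.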 The essentials:
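Cell-free binding to human colonic membrane preparations measured by filter-based scintillation counting after 1 h. Compounds first run at 25 uM in duplicate, then concentration series for actives; signal loss against DMSO baseline.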

The nature of test [17]: CCTE_Shafer_MEA_dev_firing_rate_mean: CCTE's Neural Network Formation Assay for Mean Firing Rate, Shafer Lab (AID 2284031; active = hit-call score of the fitted dose curve at least 0.9, where 1 is the maximum; inactive = score below 0.9;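 also: curve fitted for loss of firing so AC50 reflects decreased mean firing rate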). The essentials: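 Extracellular spike frequency, AUC over DIV 5–12 recordings, in rat cortical neuron MEA cultures dosed from plating; loss direction vs DMSO.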
Test [18] in a line: CCTE_Shafer_MEA_dev_per_burst_spike_percent: CCTE's Neural Network Formation Assay for Percent of Spikes in a Burst, Shafer Lab (AID 2284032; active = hit-call score of the fitted dose curve at least 0.9, where 1 is the maximum; inactive = score below 0.9;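 also: fitted as a decrease in burst spike percentage below DMSO baseline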). The essentials: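 Value is trapezoidal AUC over recordings on days 5, 7, 9 and 12 of the well-mean fraction of spikes falling in single-electrode bursts; rat cortical cultures exposed continuously from plating, treatment renewed DIV 5 and 9, fitted downward against DMSO.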

The nature of test [19]: CCTE_Shafer_MEA_dev_active_electrodes_number: CCTE's Neural Network Formation Assay for Number of Active Electrodes, Shafer Lab (AID 2284040).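 Also: potency for loss of active electrodes versus DMSO so lower counts are hits.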 The essentials: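 Developing rat cortical networks on MEAs, exposed DIV 0–12. Value is the AUC of active-electrode counts (≥5 spikes/min) from days 5, 7, 9, 12, relative to DMSO.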
Test [20] can be described thus: CCTE_Shafer_MEA_dev_burst_rate: CCTE's Neural Network Formation Assay for Burst Rate, Shafer Lab (AID 2284042; active = hit-call score of the fitted dose curve at least 0.9, where 1 is the maximum; inactive = score below 0.9;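 also: potency for loss of burst rate below DMSO control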). The essentials:
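Primary rat cortical neurons on PEI-coated 48-well MEA plates (laminin added with cells at plating) (16 electrodes/well), exposed from plating to day 12, dosing renewed at DIV 5 and 9. Burst rate averaged over active electrodes, recorded DIV 5, 7, 9, 12, summarized as AUC; loss versus DMSO.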

Results filed as inconclusive are left out. Calls of active or inactive are those of the source. The calls were made as follows, unless noted: active = hit-call score of the fitted dose curve at least 0.9, where 1 is the maximum; inconclusive = response in the unintended direction; inactive = score below 0.9.

Sequence of rat Adrenergic Receptor, Alpha 2 (Adra2), Non-selective Binding, Adra2a (gene 25083) (P22909 whole entry, looked up): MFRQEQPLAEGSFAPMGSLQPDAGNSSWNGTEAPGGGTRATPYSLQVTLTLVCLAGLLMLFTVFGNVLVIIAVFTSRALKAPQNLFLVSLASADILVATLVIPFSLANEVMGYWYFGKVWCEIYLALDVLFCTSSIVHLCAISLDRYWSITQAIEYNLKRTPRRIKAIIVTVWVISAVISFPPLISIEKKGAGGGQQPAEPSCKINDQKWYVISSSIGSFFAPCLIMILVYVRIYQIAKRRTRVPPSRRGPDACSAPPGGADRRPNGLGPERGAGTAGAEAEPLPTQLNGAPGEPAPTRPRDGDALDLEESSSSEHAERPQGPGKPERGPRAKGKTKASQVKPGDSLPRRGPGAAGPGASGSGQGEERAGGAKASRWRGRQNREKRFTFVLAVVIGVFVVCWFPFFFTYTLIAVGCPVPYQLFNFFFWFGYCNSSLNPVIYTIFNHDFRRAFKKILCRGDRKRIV
Sequence of human Peripheral-type Benzodiazepine Receptor (PBR), TSPO (gene 706) (P30536 whole entry, looked up): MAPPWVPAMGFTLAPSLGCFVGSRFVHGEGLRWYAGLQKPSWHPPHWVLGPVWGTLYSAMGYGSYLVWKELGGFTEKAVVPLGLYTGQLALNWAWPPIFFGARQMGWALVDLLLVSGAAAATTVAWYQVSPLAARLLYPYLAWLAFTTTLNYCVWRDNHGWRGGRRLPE
Sequence of chimpanzee Androgen Receptor (AR), AR (gene 747460) (O97775 whole entry, looked up): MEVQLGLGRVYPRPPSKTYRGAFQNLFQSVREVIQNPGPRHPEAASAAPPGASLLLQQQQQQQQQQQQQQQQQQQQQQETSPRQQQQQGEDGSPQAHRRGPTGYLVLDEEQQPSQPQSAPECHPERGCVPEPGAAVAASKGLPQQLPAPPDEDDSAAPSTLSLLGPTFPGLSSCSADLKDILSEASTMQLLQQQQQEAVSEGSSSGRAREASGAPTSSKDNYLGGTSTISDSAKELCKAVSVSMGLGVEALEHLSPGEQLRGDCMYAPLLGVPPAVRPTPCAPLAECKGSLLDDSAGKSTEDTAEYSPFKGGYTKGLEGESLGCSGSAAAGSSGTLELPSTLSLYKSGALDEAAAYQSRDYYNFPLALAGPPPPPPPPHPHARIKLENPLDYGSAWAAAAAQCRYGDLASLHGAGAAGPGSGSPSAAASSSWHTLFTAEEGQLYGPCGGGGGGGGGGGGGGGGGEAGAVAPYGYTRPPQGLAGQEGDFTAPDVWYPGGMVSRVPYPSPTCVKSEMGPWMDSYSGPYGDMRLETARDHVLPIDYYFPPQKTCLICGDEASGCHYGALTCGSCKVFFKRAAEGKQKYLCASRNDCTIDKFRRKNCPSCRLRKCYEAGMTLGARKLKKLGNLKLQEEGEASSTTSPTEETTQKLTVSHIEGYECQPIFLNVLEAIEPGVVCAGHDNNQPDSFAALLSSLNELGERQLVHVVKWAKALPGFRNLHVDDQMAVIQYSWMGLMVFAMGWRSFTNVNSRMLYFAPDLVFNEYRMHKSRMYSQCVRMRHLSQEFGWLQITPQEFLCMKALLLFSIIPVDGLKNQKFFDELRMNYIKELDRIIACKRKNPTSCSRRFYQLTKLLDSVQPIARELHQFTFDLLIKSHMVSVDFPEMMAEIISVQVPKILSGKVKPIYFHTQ
Sequence of rat Serotonin Transporter (SERT), Slc6a4 (gene 25553) (P31652 whole entry, looked up): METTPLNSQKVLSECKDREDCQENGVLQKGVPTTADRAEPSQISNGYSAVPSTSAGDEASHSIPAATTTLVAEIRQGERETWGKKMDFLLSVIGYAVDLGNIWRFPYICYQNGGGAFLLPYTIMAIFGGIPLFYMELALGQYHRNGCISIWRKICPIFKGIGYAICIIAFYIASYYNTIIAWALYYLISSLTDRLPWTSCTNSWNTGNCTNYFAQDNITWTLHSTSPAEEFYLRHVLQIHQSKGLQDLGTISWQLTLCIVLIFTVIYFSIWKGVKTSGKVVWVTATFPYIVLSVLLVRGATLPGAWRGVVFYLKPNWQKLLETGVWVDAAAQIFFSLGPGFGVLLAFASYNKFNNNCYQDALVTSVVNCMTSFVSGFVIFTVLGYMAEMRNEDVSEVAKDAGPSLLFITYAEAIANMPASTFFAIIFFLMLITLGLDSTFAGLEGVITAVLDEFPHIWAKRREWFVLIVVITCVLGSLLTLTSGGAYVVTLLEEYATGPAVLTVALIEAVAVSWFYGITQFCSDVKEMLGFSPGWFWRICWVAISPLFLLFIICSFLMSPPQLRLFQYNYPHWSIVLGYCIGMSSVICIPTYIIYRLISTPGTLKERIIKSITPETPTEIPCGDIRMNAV
Sequence of human Neurokinin, NK2 Receptor, TACR2 (gene 6865) (P21452 whole entry, looked up): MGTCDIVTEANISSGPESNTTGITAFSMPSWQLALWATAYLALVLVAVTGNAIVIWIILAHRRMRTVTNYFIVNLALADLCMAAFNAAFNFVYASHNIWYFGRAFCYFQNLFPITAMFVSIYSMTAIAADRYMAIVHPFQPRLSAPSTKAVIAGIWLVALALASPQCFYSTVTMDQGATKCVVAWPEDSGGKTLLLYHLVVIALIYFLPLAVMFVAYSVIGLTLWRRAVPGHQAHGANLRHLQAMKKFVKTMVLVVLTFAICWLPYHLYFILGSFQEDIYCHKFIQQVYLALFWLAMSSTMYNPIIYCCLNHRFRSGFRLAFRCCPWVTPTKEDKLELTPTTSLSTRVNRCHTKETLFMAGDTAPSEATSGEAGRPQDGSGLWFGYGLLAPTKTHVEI
Sequence of human Opioid Receptor Mu (Opiate Mu), OPRM1 (gene 4988) (P35372 whole entry, looked up): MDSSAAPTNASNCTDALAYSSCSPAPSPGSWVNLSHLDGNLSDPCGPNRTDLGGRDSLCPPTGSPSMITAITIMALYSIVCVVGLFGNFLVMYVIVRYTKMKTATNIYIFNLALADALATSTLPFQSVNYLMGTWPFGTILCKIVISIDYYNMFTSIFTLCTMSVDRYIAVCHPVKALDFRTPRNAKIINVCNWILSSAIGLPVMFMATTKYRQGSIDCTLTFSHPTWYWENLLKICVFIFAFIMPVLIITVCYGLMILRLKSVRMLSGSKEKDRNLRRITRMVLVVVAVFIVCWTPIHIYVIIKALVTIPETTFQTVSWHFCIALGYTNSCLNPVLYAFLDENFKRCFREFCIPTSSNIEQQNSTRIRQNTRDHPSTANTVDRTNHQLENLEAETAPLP

For the compound `CC[N+](CC)(CC(=O)Nc1c(C)cccc1C)Cc1ccccc1`, the AC50 is 39.8 µM (active) in [1]; 0.132 µM (active) in test [4]; 3.7 µM (active) in test [5]; 0.419 µM (active) in test [6]; 16.6 µM (active) in test [7]; 18.7 µM (active) in [9]. For the same compound, the results for the half-maximal activity concentration (AC50) in test [10], in [11] and in test [13] were 3.49 µM (active), 7.02 µM (active) and 12.7 µM (active), respectively. The outcome in test [2], in test [3], in test [8], in test [12] and in test [14] was inactive.
For the compound `CC(=[OH+])/C=C(/C)[O-].CC(=[OH+])/C=C(/C)[O-].CC(=[OH+])/C=C(/C)[O-].[Fe]`, the call in [15] was inactive.
On to `CC(=[OH+])/C=C(/C)[O-].CC(=[OH+])/C=C(/C)[O-].CC(=[OH+])/C=C(/C)[O-].[Al]`, for which the compound was called inactive in [16].
`CNCCC(Oc1ccc(C(F)(F)F)cc1)c1ccccc1` (stereo not given): the half-maximal activity concentration (AC50) in test [17] was 1.87 µM (active); in [18], 4.19 µM (active); in [19] it was 2.55 µM (active); in [20], 2.77 µM (active).

What is called AC50 is the concentration at which the activity in the assay is half-maximal.
